{"source": "PubChem BioAssay (NCI)", "note": "About 83,000 compounds went through this panel and 20% of them were active in at least one assay; those are over-represented in the sample as a whole.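 Cell lines were cultured in 96-well plates, exposed to a single compound concentration, and assessed for percent growth 48 hours later.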 A number with no mark means an inactive call. Calls of active or inactive are those of the source. Rule for the calls: active = growth percent below 10; inactive = the rest."}
{"system": "CAKI-1 renal", "assay": "NCI-60 one-dose screen, 48 h (100 = growth as untreated, 0 = no growth, -100 = all killed)", "settings": "10 µM unless noted"}
{"compound": "COc1cc(-c2nn(-c3cccc(NC(=O)Nc4cc(C(F)(F)F)cc(C(F)(F)F)c4)c3)cc2-c2ccncc2)ccc1Cl", "growth": "18.5%"}
{"compound": "COc1ccc(C(=O)c2cc(OC)c3c(c2)OCO3)cc1O", "growth": "55.5%"}
{"compound": "CCOC(=O)NNC(=S)Nc1ccccc1", "growth": "92.3%"}
{"compound": "N#Cc1c(-c2ccccc2)nc(SCC(=O)N2CCN(c3ccccc3)CC2)[nH]c1=O", "growth": "97.7%"}
{"compound": "C=C1c2nc3ccccc3n2C=C(c2ccc(Cl)cc2)N1Cc1ccccc1", "growth": "79%"}
{"compound": "Cc1cc(C(C)(C)C)ccc1S", "growth": "93.1%"}
{"compound": "CCOC(=O)C1=C(C)NC(C)=C(C(=O)OCC)C1(C)C", "growth": "107%"}
{"compound": "COc1ccc(CNCCCN2C(=O)c3ccc4c5c(ccc(c35)C2=O)C(=O)N(CCCNCCCCNCCCN)C4=O)c(OC)c1OC", "growth": "56.1%"}
{"compound": "NNc1cccc(/C=C/c2ccccc2)cc1=O", "growth": "12.7%"}
{"compound": "O=C(Nc1ccncc1)C(=O)c1cn(S(=O)(=O)c2ccc(Br)cc2)c2ccccc12", "growth": "40.6%"}
{"compound": "O=C(/C=C/c1cc(-c2ccc3c(c2)OCO3)n[nH]1)c1ccc2c(c1)OCO2", "growth": "95.1%"}
{"compound": "CCCOC(=O)n1cccc1", "growth": "108%"}
{"compound": "CCN(CC)c1ccc(CNc2ccnc3ccccc23)cc1", "growth": "61.9%"}
{"compound": "COc1cccc(-c2cc3c(O)cc(C#N)cc3[nH]2)c1", "growth": "88.4%"}
{"compound": "C=C(C)[C@@H]1CC[C@]2(C(=O)N3CCNCC3)CC[C@]3(C)[C@H](CC[C@@H]4[C@@]5(C)C/C(=C/c6ccncc6)C(=O)C(C)(C)[C@@H]5CC[C@]43C)[C@@H]12", "growth": "95.6%"}
{"compound": "O=[N+]([O-])c1cc(Cl)c2[nH]c3c(Cl)cc([N+](=O)[O-])cc3c2c1", "growth": "-34.1% (active)"}
{"compound": "COc1cc(-c2nn(C(=O)NS(=O)(=O)c3ccccc3)cc2-c2ccncc2)ccc1Cl", "growth": "84.8%"}
{"compound": "COc1cc(NCCCCCN)c2ncccc2c1", "growth": "96.7%"}
{"compound": "NC(=N\\N=C/c1ccc(O)cc1)/C(N)=N\\N=C/c1ccc(O)cc1", "growth": "41.5%"}
{"compound": "Cn1c(=O)c2[nH]c(C3CC=CCC3)nc2n(C)c1=O", "note": "(stereo not given)", "growth": "118%"}
{"compound": "O=C(/C=C/c1ccccc1)c1cccc(O)c1", "growth": "93.6%"}
{"compound": "C=C[C@@H]1C[C@H](O)Cc2cc(F)ccc2N1", "growth": "92.3%"}
{"compound": "O=C(O)Cc1cccc(=O)c(O)c1C(=O)O", "growth": "96.1%"}
{"compound": "O=C(O)COc1ccc(-c2cssc2=S)cc1", "growth": "104%"}
{"compound": "c1ccc(-c2nnc(-c3ccccn3)s2)nc1", "growth": "50.1%"}
{"compound": "CC(C)CC1NC(C)(C)CO1", "note": "(stereo not given)", "growth": "92.5%"}
{"compound": "CC(C)(C)N1CCC1C(N)=O", "note": "(stereo not given)", "growth": "83%"}
{"compound": "COc1ccc(-c2cnnn2-c2nonc2-n2cccc2)cc1OC", "growth": "42.9%"}
{"compound": "O=S(=O)(NCCNc1nccc(-c2c(-c3cccc(O)c3)nc3sccn23)n1)c1ccc(F)cc1", "growth": "82.7%"}
{"compound": "COc1cc(-c2nn(-c3cccc(NC(=O)c4cccc(C(F)(F)F)c4)c3)cc2-c2ccncc2)ccc1Cl", "growth": "44.7%"}
{"compound": "Cn1cnc2c(N3CCN(C(=O)OCc4ccc5c(Cl)cc(Cl)c(O)c5n4)CC3)nc(Cl)nc21", "growth": "63.8%"}
{"compound": "COc1ccc(-c2c(N)n[nH]c2-c2cc(OC)c3c(c2)OCCO3)cc1", "growth": "70.3%"}
{"compound": "CCOC(=O)c1ccc2c(c1)c1c(C)c3cccnc3c(C)c1n2C", "growth": "30.9%"}
{"compound": "Cc1nc2ncccc2nc1Nc1ccc(S(=O)(=O)Nc2ccccn2)cc1", "growth": "82.6%"}
{"compound": "COc1ccc(C2=C(c3cc(OC)c(OC)c(OC)c3)C(=O)CC2)cc1", "growth": "53.5%"}
